In PubChem BioAssay (NCATS):
Results filed as inconclusive are left out. A call without a number means that no potency is given here. Values without a mark were called inactive. Calls of active or inactive are those of the source. Calls follow the shape of the dose curve; as a rule, active = well fitted inhibition curve with a large enough effect; inconclusive = small, poorly fitted or top-dose-only effect; inactive = flat fitted curve, though single readings scatter.

assay: qHTS for Inhibitors of Plasmodium falciparum (DD2) proliferation (AID 504314);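 also: parasite DNA measured by SYBR Green fluorescence after red cell lysis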; details: P. falciparum Dd2 in erythrocytes, SYBR Green growth, 72 h; series mostly up to 6.11 µM
Procedure, shortened: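 SYBR Green growth assay: 72 h compound exposure of infected red cells (2.5% hematocrit, 0.3% parasitemia), then lysis and overnight dye staining, fluorescence 485/535 nm. Values scaled between DMSO and 0.29 uM artemisinin controls.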

Row | Structure (SMILES) | Potency | activity, negative = inhibition
1 | CCCCCCCC1=Cc2ccccc2C(C(C(=O)OC)C(=O)OC)N1C(=O)OC (stereo not given) | inactive | –
2 | COC(=O)N[C@@H](c1ccccc1)C(C(=O)OC)C(=O)OC | inactive | –
3 | C=C(C)C(O)C=Cc1ccccc1OC (stereo not given) | inactive | –
4 | C#CC[C@@]1(C(=O)OC)C=C[C@@H](C)[C@H](c2ccccc2Br)N1C(=O)C(F)(F)F | inactive | –
5 | Cc1ccccc1Nc1oc(-c2ccccc2)nc1C=Cc1ccccc1 | inactive | –
6 | C=C(Nc1ccc(OC)cc1)C(=O)OC | inactive | –
7 | C#CCN1C(=O)CC[C@@]23C1=NC(C(=O)OC)=C(C(=O)OC)[C@@H]2N(CC=C(C)C)c1ccccc13 | inactive | –
8 | COc1ccc2c(c1)[C@@]1(OCCC=C[C@@H]1C)C(=O)N2Cc1ccc(F)cc1 | inactive | –
9 | CCC=C1C(=O)[C@]2(C(=O)c3ccccc3)C[C@H]3CCC(CCC)(C2=O)[C@@]13OC | inactive | –
10 | CCCCCCCc1cc2ccccc2c2c(C(=O)OC)c(C)c(C(=O)OC)n12 | inactive | –
11 | CC12C=C(C=Cc3ccc(C(F)(F)F)cc3)C(C)(C1)C(c1ccc(C(F)(F)F)cc1)CC2=O (stereo not given) | inactive | –
12 | C=CC[C@@H]1C=C[C@H](ON=C2c3cc(OC)ccc3O[C@H](c3cccc(OC)c3)[C@@H]2O)[C@H](CO)O1 | inactive | –
13 | CCCCc1cc2c(cn1)=C(OC(=O)c1ccco1)C(C)(OC(=O)CC)C(=O)C=2 (stereo not given) | – | 5.3% [at 1.12 µM]
14 | CCOC(=O)C1(C(=O)OCC)CC2=C(C=CC3=C(C=C2)CC(C(=O)OCC)(C(=O)OCC)C3)C1 | inactive | –
15 | C=CCC12C=C(OC)C(=O)C(C1=O)C1c3ccccc3CC12 (stereo not given) | inactive | –
